For orientation: Inhibition means the change of the read-out against control, counted positive when it falls.

Potency and affinity values are given separately.

Experiment [1] deals with Klebsiella pneumoniae. Conditions: Concentration 32 ug.mL-1; ASSAY_TEST Inhibition of Bacterial Growth; detection method Absorption (OD600); MEDIA CAMHB; plate type 384well; NBS; CORNING #3640; time 18 hr.
Experiment [2] has as its system Candida albicans. Particulars: 32 ug/mL.
Experiment [3] relates to Cryptococcus neoformans. Conditions: Concentration 32 ug.mL-1; ASSAY_TEST Inhibition of Fungal Growth; detection method Resazurin; Absorption (OD600-OD570); plate type 384well; NBS; CORNING #3640. Background: The colour change of resazurin is a common sign of viable cells or microbes.

`C#CCNc1nc(N)c(C#N)cc1C#N`: the Inhibition in experiment [1] is 1.8%; in experiment [2], 2.29%; in experiment [3], -24.9%.

Regarding `N#Cc1c(N)nc(NCCCCC2CCN(Cc3ccccc3)CC2)c(C#N)c1-c1ccccc1`, the figures for the Inhibition in experiment [1], in experiment [2] and in experiment [3] were 9.09%, 2.22% and 0.12%, respectively.

Regarding `Nc1c2c(nc3c1c1ccccc1n3Cc1ccccc1)CCCC2`, the Inhibition in experiment [1] is 9.09%; in experiment [2], 1.09%; in experiment [3], -84.21%.

As for `CNCc1cc2ccccc2n1C.Cl`, the Inhibition is 8.53% in experiment [1], 1.26% in experiment [2] and -5.12% in experiment [3].

`C#CCN(C)c1ncc(C#N)c(N)n1`: the Inhibition in experiment [1] is 9.44%; in experiment [2], 5.2%; in experiment [3] it was -42.08%.

`CC(C)NNC(=O)Cc1c[nH]c2ccccc12`: the Inhibition in experiment [1] was 18.29%; in experiment [2] it was -0.05%; in experiment [3], -1.92%.

As to `COc1ccc(C2c3c(nc4c(c3N)CCCC4)Oc3ccc4ccccc4c32)cc1OC` (stereo not given), the Inhibition in experiment [1] was -20.58%; in experiment [2], 2.65%; in experiment [3] it was 0.83%.

Take `C#CCn1c(N)c(C#N)c2cc(O)ccc21`: the Inhibition in experiment [1] is 10.3%; in experiment [2], 1.41%; in experiment [3], -78.39%.

For `CCOC(=O)/C(C#N)=C\c1ccc([N+](=O)[O-])cc1`, the Inhibition is 10.6% in experiment [1], 5.79% in experiment [2] and -3.2% in experiment [3].

On to `N#Cc1c(Cl)nc(Sc2ccccc2)c(C#N)c1-c1ccccc1`, for which the Inhibition in experiment [1] is -3.62%; in experiment [2] it was 2.71%; in experiment [3], -38.87%.

Turning to `Cl.ClCCCC1CCNCC1`, the Inhibition in experiment [1] was 10.49%; in experiment [2], 0.27%; in experiment [3], -2.91%.

With `COc1ccc2c(c1)cc(CN(C)Cc1cn(Cc3ccccc3)nn1)n2C`, the figures for the Inhibition in experiment [1], in experiment [2] and in experiment [3] were 5.47%, 2.23% and -55.57%, respectively.

Take `COc1ccc2c(c1)cc(C(=O)O)n2C`: the Inhibition in experiment [1] is 11.78%; in experiment [2] it was 31.1%; in experiment [3], -23.41%.

As for `C#CCN(C)Cc1cc2cc(OCCCCC3CCN(Cc4ccccc4)CC3)ccc2n1C`, the figures for the Inhibition in experiment [1], in experiment [2] and in experiment [3] were 10.12%, 2.73% and -48.77%, respectively.

Turning to `COc1ccc(C2C(C#N)=C(Cl)Oc3c2ccc2ccccc32)cc1OC` (stereo not given), the Inhibition in experiment [1] was -4.48%; in experiment [2] it was 18.1%; in experiment [3], -55.36%.

Regarding `CC(=O)O[C@H]1CC[C@H](NC(=O)c2ccccc2)CC1`, the values for the Inhibition in experiment [1], in experiment [2] and in experiment [3] were 10.24%, 3.3% and -39.27%, respectively.

As for `COC(=O)/C(=C/c1ccc(O)cc1)NC(=O)c1ccccc1`, the results for the Inhibition in experiment [1], in experiment [2] and in experiment [3] were -14.62%, 1.73% and -3.07%, respectively.

Take `O=C1NC(=S)N/C1=C\c1c[nH]c2ccccc12`: the results for the Inhibition in experiment [1], in experiment [2] and in experiment [3] were 4.51%, -0.31% and -1.8%, respectively.

Consider `CCOC(=O)c1c(C)nc(N)c(C#N)c1-c1cccs1`, for which the Inhibition in experiment [1] is -1.63%; in experiment [2] it was 2.63%; in experiment [3] it was -31.89%.

Turning to `CCOC(=O)C1=C(C)OC(N)=C(C#N)C1c1ccncc1` (stereo not given), the Inhibition in experiment [1] is 10.54%; in experiment [2], -1.5%; in experiment [3] it was -58.29%.

In the case of `C#CCN(C)Cc1cc2cc(OCc3ccc(OC)c4ncccc34)ccc2n1C`, the Inhibition in experiment [1] was -13.41%; in experiment [2], 6.72%; in experiment [3], -26.86%.

`Cn1ccnc1C1c2ccc3cccnc3c2Oc2nc3c(c(N)c21)CCC3` (stereo not given): the Inhibition in experiment [1] was 5.38%; in experiment [2], 2.9%; in experiment [3] it was -104.91%.

For the molecule `N#Cc1cc2c(N)n[nH]c2nc1N`, the Inhibition is 6.95% in experiment [1], 0.04% in experiment [2] and -4.92% in experiment [3].

Take `Nc1c2c(nc3nc4ccccc4nc13)CCCC2`: the Inhibition is -2.37% in experiment [1], 2.21% in experiment [2] and -107.03% in experiment [3].

In the case of `CCOC(=O)c1cc2cc(OCc3ccccc3)ccc2[nH]1`, the Inhibition in experiment [1] was 6.66%; in experiment [2] it was 1.86%; in experiment [3], -3.27%.

Regarding `CNCc1cc2cc(OCc3ccccc3)ccc2n1C.Cl`, the Inhibition is 14.91% in experiment [1], -0.02% in experiment [2] and 0.75% in experiment [3].

Regarding `Cc1ccc(C(O)SNNc2nc(C)nc3c2c(C)nn3-c2ccccc2)cc1` (stereo not given), the figures for the Inhibition in experiment [1], in experiment [2] and in experiment [3] were 11.05%, -0.04% and -5.24%, respectively.

For `Nc1c2c(nc3c1C(c1ccc(Cl)c(Cl)c1)c1ccc4ccccc4c1O3)CCCC2` (stereo not given), the Inhibition in experiment [1] is -10.24%; in experiment [2] it was 4.63%; in experiment [3], -2.87%.

As for `N#CCC(=C(C#N)C#N)c1ccccc1`, the Inhibition in experiment [1] is 11.23%; in experiment [2], 5.35%; in experiment [3], -3.99%.

`CCOC(=O)CCc1c[nH]c2ccccc12`: the figures for the Inhibition in experiment [1], in experiment [2] and in experiment [3] were -13.33%, 5.29% and -6.58%, respectively.

As to `C=CCNCc1cc2cc(OCCCC3CCN(Cc4ccccc4)CC3)ccc2[nH]1.O.O=C(O)C(=O)O.O=C(O)C(=O)O`, the figures for the Inhibition in experiment [1], in experiment [2] and in experiment [3] were -6.45%, 0.53% and -57.95%, respectively.

With `C#CCN(C)c1nc(NCCCC2CCN(Cc3ccccc3)CC2)c(C#N)cc1C#N`, the Inhibition is -7.79% in experiment [1], 3.51% in experiment [2] and -58.85% in experiment [3].

On to `Cc1nn(-c2ccccc2)c2ncnc(Nc3ccccc3)c12`, for which the Inhibition in experiment [1] was 14.62%; in experiment [2], 0.48%; in experiment [3], -2.23%.

On to `C#CCNc1[nH]c2ccc(O)cc2c1C#N`, for which the Inhibition in experiment [1] was 14.34%; in experiment [2], 1.86%; in experiment [3] it was -54.9%.

In the case of `C#CCN(C)c1nc(OC)c(C#N)cc1C#N`, the Inhibition in experiment [1] was 1.2%; in experiment [2] it was 2.65%; in experiment [3] it was -43.21%.
